From PubChem BioAssay
CYP2C19 activ: activators of human cytochrome P450 2C19. P33261. recombinant CYP2C19, luciferin-H EGE luminescence; active compounds read high; 0 = fully inhibited enzyme, 1 = untreated enzyme. activation factor at 5 µM. 96,000 tested, under 10 active;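 active means activation factor of at least 2 at 5 µM in the primary screen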;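 further: 0 = wells with 2.5 mM tranylcypromine and 1 = vehicle-only wells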
Target sequence (P33261 whole entry, looked up): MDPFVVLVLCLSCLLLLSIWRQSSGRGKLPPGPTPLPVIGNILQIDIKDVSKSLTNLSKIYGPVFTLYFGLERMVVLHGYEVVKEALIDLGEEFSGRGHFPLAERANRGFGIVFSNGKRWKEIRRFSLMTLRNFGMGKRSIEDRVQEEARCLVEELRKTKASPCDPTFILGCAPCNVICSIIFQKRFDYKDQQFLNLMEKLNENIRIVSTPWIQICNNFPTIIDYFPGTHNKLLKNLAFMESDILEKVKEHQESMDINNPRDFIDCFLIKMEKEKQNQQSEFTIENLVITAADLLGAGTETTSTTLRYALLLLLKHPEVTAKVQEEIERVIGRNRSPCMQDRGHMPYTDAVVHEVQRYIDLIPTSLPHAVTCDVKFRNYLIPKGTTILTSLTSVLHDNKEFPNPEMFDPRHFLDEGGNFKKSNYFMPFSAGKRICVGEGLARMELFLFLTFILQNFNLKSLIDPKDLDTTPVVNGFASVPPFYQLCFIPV
CYP2C9 inh: blocks human cytochrome P450 2C9 | P11712 | CYP2C9 Supersomes, luciferin-H conversion, luminescence | inhibition, % at 5 µM | 20% of 96,000 active;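 active means blocking of liver enzyme CYP2C9 beyond about 50% at 5 µM, limit read from the data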
CYP2C9 activ: activators of human CYP2C9. AID 1024. 1.4% of 96,000 active. recombinant CYP2C9, luciferin-H conversion, luminescence; active compounds read high; factor 1 = untreated enzyme, 0 = blocked. activation factor at 5 µM;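 active means activation factor of 2 or more for CYP2C9 at a 5 µM dose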;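 further: 0 = sulfaphenazole-blocked wells and 1 = vehicle-only wells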
CYP2C19 inh: blocks human cytochrome P450 2C19 | P33261 | CYP2C19 Supersomes, luciferin-H EGE luminescence, 30 min | inhibition, % at 5 µM | 21% of 96,000 active | AID 778;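 active means CYP2C19 inhibition above a set limit at 5 µM in the primary screen, cut at about 50% in these data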;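 further: plate controls were negative control wells for no effect and 2.5 mM tranylcypromine positive control for full effect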
Measles CPE: protection of cells from measles virus. Measles virus-infected cells, CPE protection, absorbance. protection (pct of control), % at 4 µM. 1.5% of 140,000 active. AID 841; in the data active means protection mostly above about 24%, no sharp cut-off; inactive means mostly below about 26%
* hit, by the source's call; / = no result shown; ! = not confirmed by another sample. In the library only some 22% were active in any assay of this set; here they are far more common.

SMILES	CYP2C19 activ	CYP2C9 inh	CYP2C9 activ	CYP2C19 inh	Measles CPE
CCCOc1cccc(NC(=O)c2cc(C)oc2C)c1	0.8	9	0.9	16	10
O=C(O)c1ccc(S(=O)(=O)N2CCCCCC2)cc1	1	7	0.9	-2	14
O=CN1CCN(C(=O)Cc2ccc([N+](=O)[O-])cc2)CC1	/	/	/	/	4
CCCSc1nnc(N2C(=O)CC(c3ccsc3)C3=C2CCCC3=O)s1 (configuration not stated)	0.7	23	0.8	31	14
COc1ccc(NC(=O)NCc2cccn2C)c(OC)c1	0.4	-3	1	62*	40
CCc1nnc(SCc2ccc(OC)c(Br)c2)n1N	0.4	-27	1.3	58*	14
Nc1ccc(C2(c3ccc(N)cc3)C(=O)Nc3ccccc32)cc1	0.8	5	0.9	16	21
Cc1cc(C(C)c2ccccc2)c(O)c(CN2CCOCC2)c1C (configuration not stated)	0.8	24	0.8	22	20
O=C(CSc1nnc(-c2ccncc2)o1)Nc1ccccc1Cl	0.1	17	0.8	90*	7
COc1ccc(-c2cc(C(=O)N3CC4(C)CC3CC(C)(C)C4)no2)cc1 (configuration not stated)	0.9	27	0.7	8	11
COCCOc1cc(-n2ccnc2SC)c(Cl)cc1Cl	0.3	14	0.9	68*	19
CCn1c(SC(=O)NC2CCCCC2)nnc1-c1cccs1	0.5	25	0.8	53*	5
CCOc1ccc(NS(=O)(=O)c2cc(OCC(N)=O)c(C)cc2Cl)cc1	/	/	/	/	5
CCc1ccc(CNc2ccc(O)cc2)cc1	0.2	23	0.8	82*	5
CCCCCc1cc(O)c2c(C)cc(=O)oc2c1	0.3	59*	0.4	70*	63*
O=C1C2C(c3ccccc3)C=CC(c3ccccc3)C2C(=O)N1CCCO (configuration not stated)	0.2	82*	0.2	82*	9
Cc1ccc2oc(=O)cc(CN3CCOCC3)c2c1	1	-7	1.1	1	2
C=CCOC(=O)C1=C(C)Nc2nnnn2C1c1cc(OC)ccc1OC (configuration not stated)	0.3	51*	0.5	71*	4
Cc1ccc(C)c(N(C(=O)Cc2cccs2)C(C(=O)NC2CCCC2)c2ccc(C)o2)c1 (configuration not stated)	1.1	73*	0.3	-7	11
Cc1ccc(-c2noc(CSc3nnc(Cc4ccccc4)n3-c3ccc(Cl)cc3)n2)cc1	0.2	84*	0.2	84*	1
COc1ccc(S(=O)(=O)C(C#N)c2nc3ccccc3nc2N2CCCCC2)cc1 (configuration not stated)	0.4	64*	0.4	57*	27
CC1=CC(=NOC(=O)c2cccc([N+](=O)[O-])c2)C=C(C)C1=O	1	-8	1.1	-4	5
CC(=O)/C(=N/Nc1cccc(Cl)c1)N1CCOCC1	0.3	65*	0.4	72*	23
O=C(c1cc(-c2ccccn2)nc2ccc(Br)cc12)N1CCc2ccccc2C1	0.1	89*	0.1	87*	13
Cc1ccc(SCCNC(=O)C(C)C)cc1	0.9	8	0.9	11	4
SMILES	CYP2C19 activ	CYP2C9 inh	CYP2C9 activ	CYP2C19 inh	Measles CPE
COc1cc2cc(CN(Cc3nnnn3C3CCCC3)C3CCCC3)c(=O)[nH]c2cc1OC	1.1	-2	1	-10	/
CCOC(=O)C1=C(CC)OC(N)=C(C#N)C1c1ccsc1 (configuration not stated)	/	/	/	/	10
COC(=O)CN(c1ccc(C)cc1)S(=O)(=O)c1ccc2c(c1)n(C)c(=O)c(=O)n2C	1	39	0.6	0	5
COc1ccccc1OCCC(=O)OCCN1C(=O)c2ccccc2C1=O	0.4	13	0.9	56*	10
Cc1ccc(-c2nnc(SCC(=O)N3CCCc4ccccc43)n2N)cc1	0.4	-19	1.2	58*	16
Cc1cc(Cl)c(S(=O)(=O)N2CC(C)OC(C)C2)cc1OCC(N)=O (configuration not stated)	1.1	-56	1.6	-7	16
Cc1ccccc1N1CCN(CCCN2C(=O)CC(=C(c3ccccc3)c3ccccc3)C2=O)CC1	0.3	50*	0.5	73*	11
COc1ccc(C2NC(=O)NC3=C2CCc2ccccc23)cc1 (configuration not stated)	0.2	16	0.8	81*	13
CC(=O)Nc1sc(C)c(C)c1C(=O)OC1CCOC1=O (configuration not stated)	0.4	77*	0.2	55*	37*
CC1CN(S(=O)(=O)c2cccc(-c3cn4ccccc4n3)c2)CC(C)O1 (configuration not stated)	0.9	8	0.9	13	7
